MITF act: increases MITF-driven TRPM1 promoter luciferase signal | SK-MEL-5 TRPM1-promoter luciferase, 24 h; % of positive control, neutral wells = 0 | activation, % at 12.5 µM | 0.75% of 300,000 active | AID 588334;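 active = mean activation of at least 80% with every replicate also reaching 80%; inconclusive = mean reaches 80% but some replicate falls short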
esBAF inh: inhibitors of esBAF chromatin remodeling in mouse ES cells | Bmi1-luciferase knock-in reporter, 24 h; 100% = twice the neutral-well signal | reporter increase, % at 12.5 µM | 2% of 350,000 active | AID 602393; in the data active = activation above about 40%; inconclusive = no clear call, values can overlap the other calls;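 note: a rise in the Bmi1 reporter signal indicates esBAF inhibition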
Wnt act: activators of Wnt/beta-catenin signaling; 1.2% of 300,000 active; Wnt/beta-catenin reporter cell assay, activator, plate reader; AID 743398; activation, % at 9.35 µM; in the data active = activation above about 30%, passing the limit was not always enough; inconclusive = no clear call, values can overlap the other calls
PAX8 inh HTS: inhibitors of PAX8 transcriptional activity in RMG-I cells; RMG-I TPO-luciferase reporter, SteadyGlo, 24 h; inhibition, % at 12.6 µM; 1.2% of 360,000 active;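 active = mean replicate inhibition at least 60% with every replicate also reaching 60%; inconclusive = only one of the two criteria is met; inactive = mean below 60% and not all replicates reaching 60%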;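 note: luciferase light reporting Pax8 driven TPO promoter activity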
EWS-Fli inh: EWS/Fli transcriptional activity inhibition; A673 NR0B1-luciferase reporter, viability-normalised; inhibition, % at 12.6 µM; 0.67% of 350,000 active;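 active = mean inhibition of at least 50% after viability correction, with every replicate also passing that limit; inconclusive = mean reaches 50% but only one of two replicates passes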;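 note: firefly luciferase signal divided by Alamar Blue viability fluorescence both relative to DMSO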
MITF TRPM1 inh: inhibitors of MITF-driven TRPM1 promoter in melanoma cells. SK-MEL-5 TRPM1 promoter luciferase, 24 h. inhibition, % at 12.5 µM. 0.83% of 330,000 active. AID 488899;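 active = mean inhibition across replicates of 60% or more, whatever share of single replicates reaches that level; inconclusive = some that reach 60%, reason not given; inactive = mean inhibition across replicates below 60%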
Numbers stand for hits; – = inactive; ? = inconclusive; · = no result given; ! = a repeat was not active. Sampled rows, rich in hits. Any-hit rate of the full collection: about 4%.

SMILES | MITF act | esBAF inh | Wnt act | PAX8 inh HTS | EWS-Fli inh | MITF TRPM1 inh
CCOC(=S)NC(=O)c1sc2ccccc2c1Cl | – | – | · | · | · | –
CCCCOC(=O)Nc1ccc(N2CCCCC2)cc1 | · | – | 73.7 | – | · | –
CCCCCCOC(=O)c1ccccc1NC(=O)/C=C/C(=O)O | · | – | 34 | – | · | –
Cc1ccc2[nH]c3c(c2c1)CC/C(=C/c1ccccc1)C3=O | · | 91 | – | – | · | –
O=C(C[C@H]1C[C@@H]2c3cc(NC(=O)c4ccc5c(c4)OCO5)ccc3O[C@@H]2[C@@H](CO)O1)NCc1ccc(Cl)cc1 | · | – | · | – | – | ·
O=c1[nH]c2ccccc2nc1/C=C/c1ccc(Cl)cc1 | – | 45.1 | – | – | – | –
Cc1ccc(NC(=S)Nc2cccc3cnccc23)cc1C | – | 45.5 | – | – | – | –
Cc1cc(Br)cn2c(Cc3ccccc3C(F)(F)F)c(-c3cccc(Cl)c3)nc12 | · | · | – | – | – | ·
C/C(=N/NC(=O)c1ccc(C(C)(C)C)cc1)c1ccccn1 | · | · | – | – | – | –
C[C@@H]1CN([C@H](C)CO)C(=O)c2cc(NC(=O)Nc3cccc4ccccc34)ccc2O[C@@H](C)CCCCO[C@H]1CN(C)Cc1ccc2c(c1)OCO2 | · | – | · | 69 | ? | ·
CCOc1ccc(/C=C2\SC(=S)N(CCC(=O)O)C2=O)cc1 | – | · | – | – | 72.8 | 84.8
Cc1ccc2nc(NC(=O)c3ccccn3)sc2c1 | – | – | – | 72 | 84 | 94
CC(C)NC(=O)Nc1ccc2c(c1)C(=O)N([C@@H](C)CO)C[C@@H](C)[C@H](CN(C)C(=O)NC(C)C)OCCCC[C@H](C)O2 | · | · | · | – | · | ·
Cc1ccc(CN=c2c([N+](=O)[O-])nn(-c3ccc4c(c3)OCCO4)n2O)cc1 | – | · | · | · | · | –
CC(C)N(Cc1nccn1C)C(=O)CCc1nnc(CCCc2ccccc2)o1 | – | · | 69 | – | – | –
OCCN1CCN(Cc2cc(Cl)c3cccnc3c2O)CC1 | – | · | · | · | · | –
O=C(Nc1ccc2c(c1)OCCO2)c1cnn(-c2ccccc2)n1 | 90 | – | – | – | – | –
O=C(C[C@H]1CC[C@H]2[C@@H](COC[C@@H](O)CN2C(=O)c2ccccc2F)O1)NCc1ccccc1 | · | – | · | – | – | ·
COc1cccc(/C=N/Nc2nc3ccccc3[nH]2)c1O | – | 62 | – | – | – | –
C[C@@H]1CN([C@@H](C)CO)C(=O)CCCn2nncc2CO[C@@H]1CN(C)C | · | – | · | · | – | ·
C=CCN1C(=O)S/C(=C\c2ccc(N3CCOCC3)cc2C)C1=O | · | 73 | 39 | · | · | –
Cc1ccc(O)c(-c2cc(-c3ccc(F)cc3)no2)c1 | – | – | 43.7 | – | – | –
O=c1[nH]c(/C=C/c2ccccc2F)nc2ccccc12 | – | – | – | – | – | –
Cn1c(CCN2CCN(c3ccccn3)CC2)nc2cc(NS(=O)(=O)c3ccc(Cl)cc3)ccc21 | – | – | – | 89.9 | · | –
S=c1nc(Cc2ccc(Cl)cc2)[nH]c2ccccc12 | – | · | – | – | – | –
SMILES | MITF act | esBAF inh | Wnt act | PAX8 inh HTS | EWS-Fli inh | MITF TRPM1 inh
Cn1c(N)c(C(=O)COC(=O)c2cc(S(=O)(=O)N3CCOCC3)ccc2F)c(=O)n(C)c1=O | – | – | 96 | – | 67 | 82
CCn1c(N)nc2ccccc21 | – | 53 | – | · | · | –
CCCNC(=O)N1C[C@H](O)COC[C@H]2O[C@@H](CC(=O)N3CCN(C)CC3)CC[C@@H]21 | · | – | · | – | – | ·
Cc1ccc(Nc2nc(-c3c(C)nc4ncccn34)cs2)cc1 | – | · | · | · | · | –
CCS(=O)(=O)Nc1ccc2c(c1)C(=O)N(C)[C@H]1CC[C@@H](CC(=O)N[C@@H]3CCN(Cc4ccccc4)C3)O[C@@H]1CO2 | · | – | · | – | – | ·
CC(=O)c1cccc(OCc2cc(C(=O)N(C)Cc3cnccn3)no2)c1 | 96 | · | – | – | · | –
Cc1noc(C)c1S(=O)(=O)N(C)C[C@H]1OCCCC[C@H](C)Oc2ccc(NC(=O)Nc3ccc4c(c3)OCO4)cc2C(=O)N([C@@H](C)CO)C[C@@H]1C | · | – | · | – | – | ·
O=C(C1CCCC1)N1CC(=O)N2[C@H](C1)[C@@H](c1ccc(C#CC3CCCC3)cc1)[C@@H]2CO | · | · | · | – | – | ·
C[C@@H]1CN([C@@H](C)CO)C(=O)c2cc(NC(=O)Nc3cccc4ccccc34)ccc2O[C@H]1CN(C)C(=O)Nc1ccc2c(c1)OCO2 | · | – | · | – | – | ·
CCCNC(=O)C[C@H]1CC[C@H]2[C@H](COc3ccc(NC(=O)Cc4ccccc4)cc3C(=O)N2C)O1 | · | – | · | – | – | ·
CCCCCCOc1ccc(OCC(O)CN2C(=O)NC(C)(C)C2=O)cc1 (stereo not drawn) | – | 46 | – | · | – | –
C[C@@H]1CCCCO[C@H](CN(C)CC2CCCCC2)[C@H](C)CN([C@@H](C)CO)C(=O)c2cc(NS(=O)(=O)c3ccc(Cl)cc3)ccc2O1 | · | – | · | 104 | 65 | ·
C=CCn1c(SCc2cc(C(C)=O)ccc2OCC)nc2ccccc2c1=O | – | · | – | – | 54 | –
COCC(=O)Nc1ccc2c(c1)C(=O)N(C)[C@H]1CC[C@H](CC(=O)NCc3cccc(F)c3)O[C@H]1CO2 | · | – | · | – | – | ·
Cc1ccc(-c2nc(NCCCO)c3ccccc3n2)cc1 | · | – | – | – | – | –
Cc1ccnc(NC(=O)c2ccc(Cl)c(S(=O)(=O)N3CCCCC3)c2)c1 | – | 57 | – | – | – | –
C[C@@H]1CCCCO[C@@H](CN(C)Cc2ccc3c(c2)OCO3)[C@H](C)CN([C@H](C)CO)C(=O)c2cc(NC(=O)Nc3cccc4ccccc34)ccc2O1 | · | – | · | – | 71 | ·
N#CC1=C(N)N2C(=C(C#N)C1c1ccc(Br)cc1)Nc1ccccc12 (stereo not drawn) | · | · | – | 98 | – | ·
CCOC(=O)CSc1nc2ccccc2c(=O)n1NC(=O)c1ccccc1 | – | – | 38 | – | · | –
COc1ccccc1NS(=O)(=O)c1cc(NC(=O)C2=NNC(=O)CC2)ccc1C | · | – | – | – | – | ·

Source: PubChem
